Measured values from PubChem BioAssay (NCATS).
Several values for one entry are separate records, joined by “and”; a condition that tells them apart may be missing. Identical values can stand only once. Unmarked numbers belong to inactive results. Records with an inconclusive call do not appear. Where a call stands in place of a potency, no number is given. A structure can be active in one record and inactive in another. Activity calls are given as the source filed them. Unless noted, calls come from the whole dose curve; as a rule, active = well fitted curve in the direction sought with a large enough effect; inconclusive = small, poorly fitted or top-dose-only effect, or another doubt; inactive = no such curve, though single readings can be large; an effect the other way counts as inactive or inconclusive.

How the values were obtained:
[1] = qHTS for Activators of Parkin Expression: LOPAC Validation Assay (NLuc Reporter) (AID 720572)
Outline: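 Parkin promoter-driven FLuc/NLuc neuronal reporter cells; 24 h plating, 7-pt dose response, 24 h at 37 C/5% CO2; FLuc then NanoLuc reagent, 10 min each, luminescence; DMSO/positive control normalized.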

[2] = qHTS for Activators of Parkin Expression: LOPAC Validation Assay (FLuc Reporter) (AID 720573)
Outline: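 Readout is FLuc luminescence from neuronal reporter cells (Parkin promoter, FLuc plus NLuc) after 24 h compound exposure in dose response. Values normalized to neutral DMSO and positive-control compounds.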

[3] = target: T1, Hexokinase-4 (Homo sapiens) + Glucokinase regulatory protein (Homo sapiens) (UniProt P35557+Q14397); assay: qHTS assay for inhibitors of recombinant human GCK-GKRP interaction: Diaphorase-coupled assay (AID 743205)
Outline: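 Signal derives from resorufin generated by diaphorase, linked to GCK turnover of glucose (5 mM) and ATP (0.4 mM). Enzyme complex was added after a 20-minute compound preincubation and monitored for 30 minutes.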

[4] = target: T1, Hexokinase-4 (Homo sapiens) + Glucokinase regulatory protein (Homo sapiens); assay: qHTS assay for inhibitors of recombinant human GCK-GKRP interaction: ADP-Glo assay (AID 743206)
Outline: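 GST-GCK and FLAG-GKRP (15 nM each in the dispensed mix, with 2 uM S6P) react with 0.4 mM ATP and 5 mM glucose (final) in Hepes pH 7.6 for 60 min at room temperature. ADP is measured by ADP-Glo luminescence.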

[5] = target: T1, Hexokinase-4 (Homo sapiens) + Glucokinase regulatory protein (Homo sapiens); assay: qHTS assay for inhibitors of recombinant human GCK-GKRP interaction: HTRF assay (AID 743207)
Outline: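 Titration screening format: recombinant GST-GCK and FLAG-GKRP at 5 nM, S6P at 2 uM, labelled anti-tag antibodies, 60 min at RT, dual-wavelength HTRF readout.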

[6] = qHTS Assay for Identifying Gametocytocidal Compounds (AID 743244); note: potency is the fitted concentration of half-maximal effect;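 for max response: actives lower the fluorescent signal which means gametocytes are killed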; details: P. falciparum 3D7 stage III-V gametocytes, alamarBlue, 72 h; max response: hits give low values
Outline: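 P. falciparum 3D7 stage III–V gametocytes (20,000 cells/well) were exposed to compounds for 72 h at 37 °C, 5% CO2. AlamarBlue was then added for 24 h; decreased resorufin fluorescence (Ex 525/Em 598 nm) indicated loss of viability.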

[7] = qHTS assay for small molecule agonists of the antioxidant response element (ARE) signaling pathway measured by Nrf2-dependant transcriptional activity (AID 720636; active = well fitted curve in the direction sought with a large enough effect in the repeat runs; an effect the other way counts as inactive or inconclusive)
Outline: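 Nrf2-dependent transcription read as ONE-Glo luciferase signal from ARE-luc HepG2 reporter cells after 16 hr compound treatment at 37 C, 5% CO2, in assay medium with 1% dialyzed FBS.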

[8] = qHTS assay for small molecule antagonists of the retinoid-related orphan receptor gamma (ROR-gamma) signaling pathway - cell viability counter screen (AID 720652; active = well fitted curve in the direction sought with a large enough effect in the repeat runs; an effect the other way counts as inactive or inconclusive;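 note: compound exposure lasted 16 hr before ATP read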; note: potency is the fitted concentration of half-maximal effect)
Outline: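 Cytotoxicity is quantified via intracellular ATP (CellTiter-Glo luminescence) in doxycycline-induced CHO ROR response element-luciferase reporter cells treated with compound for 16 hr at 37 C, 5% CO2.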

[9] = qHTS assay for small molecule agonists of the antioxidant response element (ARE) signaling pathway measured by Nrf2-dependant transcriptional activity - cell viability counter screen (AID 720653; active = well fitted curve in the direction sought with a large enough effect in the repeat runs; an effect the other way counts as inactive or inconclusive; note: potency is the fitted concentration of half-maximal effect); details: ARE-bla HepG2 viability, CellTiter-Glo ATP luminescence, 16 h; max response: hits give low values
Outline: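 Cytotoxicity counter screen: intracellular ATP quantified by CellTiter-Glo luminescence in the same ARE-bla HepG2 plates, after 16 h compound exposure and a 2 h beta-lactamase substrate step.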

[10] = qHTS assay for cell viability of HEK293 cells (AID 743288); details: ATP luminescence (CellTiter-Glo), 18 h; max response: hits give low values; note: nearly all actives have a fitted effect of over 50% in size; note: potency is the fitted concentration of half-maximal effect
Outline: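 Luminescent ATP quantitation served as the viability read-out. Cells (parental HEK293, 2,000/well) received compounds after at least 5 h at 37 C and were exposed for 18 h before a 30 min room-temperature reagent step.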

T1 sequence (P35557 whole entry, looked up): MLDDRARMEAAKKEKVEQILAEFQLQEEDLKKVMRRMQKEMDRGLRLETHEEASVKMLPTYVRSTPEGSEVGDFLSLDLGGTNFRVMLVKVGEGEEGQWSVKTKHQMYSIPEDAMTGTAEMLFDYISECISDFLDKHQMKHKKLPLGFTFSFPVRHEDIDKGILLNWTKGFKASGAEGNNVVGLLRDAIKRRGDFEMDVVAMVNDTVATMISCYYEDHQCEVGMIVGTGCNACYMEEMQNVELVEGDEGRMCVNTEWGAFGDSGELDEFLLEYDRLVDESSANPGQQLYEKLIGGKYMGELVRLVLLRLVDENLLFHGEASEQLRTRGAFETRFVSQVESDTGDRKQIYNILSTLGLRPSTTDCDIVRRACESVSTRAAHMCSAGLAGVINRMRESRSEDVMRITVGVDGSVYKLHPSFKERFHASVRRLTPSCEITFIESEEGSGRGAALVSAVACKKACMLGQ
T1 sequence (Q14397 whole entry, looked up): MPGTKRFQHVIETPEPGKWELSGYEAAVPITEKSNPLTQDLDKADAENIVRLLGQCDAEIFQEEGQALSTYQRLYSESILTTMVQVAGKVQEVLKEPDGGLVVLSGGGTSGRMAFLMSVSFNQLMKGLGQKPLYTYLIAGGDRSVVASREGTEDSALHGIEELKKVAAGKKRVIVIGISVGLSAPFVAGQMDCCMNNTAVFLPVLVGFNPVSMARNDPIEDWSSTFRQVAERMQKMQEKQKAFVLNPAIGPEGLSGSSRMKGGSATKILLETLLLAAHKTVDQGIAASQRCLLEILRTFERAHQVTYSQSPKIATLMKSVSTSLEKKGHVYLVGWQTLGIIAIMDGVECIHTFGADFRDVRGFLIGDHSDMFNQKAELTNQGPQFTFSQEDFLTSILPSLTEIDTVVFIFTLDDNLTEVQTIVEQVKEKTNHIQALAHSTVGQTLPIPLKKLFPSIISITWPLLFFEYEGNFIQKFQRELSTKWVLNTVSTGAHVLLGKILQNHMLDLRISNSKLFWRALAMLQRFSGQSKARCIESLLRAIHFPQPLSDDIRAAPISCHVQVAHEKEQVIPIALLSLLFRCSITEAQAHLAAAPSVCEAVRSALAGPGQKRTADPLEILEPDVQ

## COc1ccc2c(c1O)-c1cccc3c1[C@@H](C2)N(C)CC3
[1]
  Potency: inactive
[2]
  outcome: inactive
[3]
  Potency: inactive
[4]
  outcome: inactive
[5]
  outcome: inactive
[6]
  max response: 27.6%

## NC(CCCCCP(=O)(O)O)C(=O)O (configuration not stated)
[1]
  Potency: inactive
[2]
  outcome: inactive
[3]
  Potency: inactive
[4]
  outcome: inactive
[5]
  outcome: inactive
[6]
  max response: -2.34%

## Clc1ccc(N2CC3CCC(C2)N3)nn1
[1]
  Potency: inactive
[2]
  outcome: inactive
[3]
  Potency: inactive
[4]
  outcome: inactive
[5]
  outcome: inactive
[6]
  max response: 23.5%

## CC(N)Cc1c[nH]c2ccc(OCc3cccs3)cc12 (configuration not stated)
[1]
  Potency: inactive
[2]
  outcome: inactive
[3]
  Potency: inactive
[4]
  outcome: inactive
[5]
  outcome: inactive
[6]
  Potency: 1.41 µM (active)

## CC(N)Cc1c[nH]c2ccc(O)cc12 (configuration not stated)
[1]
  Potency: inactive
[2]
  outcome: inactive
[3]
  Potency: inactive
[4]
  outcome: inactive
[5]
  outcome: inactive
[6]
  max response: 20.7%

## CN1CC[C@@]2(C)c3cc(O)ccc3N(C)C12 (some centres not stated)
[1]
  Potency: inactive
[2]
  outcome: inactive
[3]
  Potency: inactive
[4]
  outcome: inactive
[5]
  outcome: inactive
[6]
  Potency: 3.16 µM (active)

## NC(C(=O)O)c1cc(=O)[nH]o1 (configuration not stated)
[1]
  Potency: inactive
[2]
  outcome: inactive
[3]
  Potency: inactive
[4]
  outcome: inactive
[5]
  outcome: inactive
[6]
  max response: 7.64%

## [O]=[Cd]
[7]
  Potency: inactive
[8]
  Potency: inactive
[9]
  max response: -0.962%
[6]
  max response: 2.29%
[10]
  max response: 3.33%

## C#CCN[C@H](C)Cc1ccccc1
[1]
  Potency: inactive
[2]
  outcome: inactive
[3]
  Potency: inactive
[4]
  outcome: inactive
[5]
  outcome: inactive
[6]
  max response: 19.2%

## O=C(O)C(Cl)(Cl)Cl
[7]
  Potency: inactive
[8]
  Potency: inactive
[9]
  max response: -1.81% and -2.86%
[6]
  max response: 5.93%
[10]
  max response: 7.06% and 1.52%

## CCN(CCCl)Cc1ccccc1Br
[1]
  Potency: inactive
[2]
  outcome: inactive
[3]
  Potency: inactive
[4]
  outcome: inactive
[5]
  outcome: inactive
[6]
  max response: -1.83%

## C=CCN1CCc2cccc3c2[C@H]1Cc1ccc(O)c(O)c1-3
[1]
  Potency: inactive
[2]
  outcome: inactive
[3]
  Potency: inactive
[4]
  outcome: inactive
[5]
  outcome: inactive
[6]
  Potency: 1.12 µM (active)

## CC(C)(O)[C@@H]1C2OC(=O)[C@@H]1[C@]1(O)C[C@H]3O[C@]34C(=O)O[C@H]2[C@]14C (tested in a mixture with another compound)
[1]
  Potency: inactive
[2]
  outcome: inactive
[3]
  Potency: inactive
[4]
  outcome: inactive
[5]
  outcome: inactive
[6]
  max response: 18.2%

## CN1C2CCC1CC(OC(c1ccccc1)c1ccccc1N)C2 (configuration not stated)
[1]
  Potency: inactive
[2]
  outcome: inactive
[3]
  Potency: inactive
[4]
  outcome: inactive
[5]
  outcome: inactive
[6]
  max response: 17.7%

## Nc1ccc(CCN2CCN(c3cccc(C(F)(F)F)c3)CC2)cc1
[1]
  Potency: inactive
[2]
  outcome: inactive
[3]
  Potency: inactive
[4]
  outcome: inactive
[5]
  outcome: inactive
[6]
  max response: 14.5%

## CC(C)NP(=O)(NC(C)C)OP(=O)(NC(C)C)NC(C)C
[1]
  Potency: inactive
[2]
  outcome: inactive
[3]
  Potency: inactive
[4]
  outcome: inactive
[5]
  outcome: inactive
[6]
  max response: 7.64%

## O=Cc1ccco1
[7]
  Potency: inactive
[8]
  Potency: inactive
[9]
  max response: -4.31%
[6]
  max response: 5.14%
[10]
  max response: 6.18%

## N[C@@H](CCl)C(=O)O
[1]
  Potency: inactive
[2]
  outcome: inactive
[3]
  Potency: inactive
[4]
  outcome: inactive
[5]
  outcome: inactive
[6]
  max response: 3.64%

## O=C1C2CC=CCC2C(=O)N1SC(Cl)(Cl)Cl (configuration not stated)
[7]
  Potency: inactive
[8]
  Potency: 29.8 µM (active)
[9]
  Potency: 28.2 µM (active)
  max response: -23.3%
[6]
  max response: -3.19%
[10]
  Potency: 10 µM (active)

## C[C@H](N)CN1CCc2ccc(Br)cc21
[1]
  Potency: inactive
[2]
  outcome: inactive
[3]
  Potency: inactive
[4]
  outcome: inactive
[5]
  outcome: inactive
[6]
  Potency: 7.43 µM (active)

## C[C@H]1CC[C@@H]2[C@@H](C)[C@H]3[C@H](C[C@H]4[C@@H]5CC=C6CC(O[C@@H]7O[C@H](CO)[C@H](O)[C@H](O[C@@H]8O[C@H](CO)[C@@H](O)[C@H](O)[C@H]8O)[C@H]7O[C@H]7O[C@@H](C)[C@H](O)[C@@H](O)[C@H]7O)CC[C@]6(C)[C@H]5CC[C@]34C)N2C1 (some centres not stated)
[7]
  Potency: inactive
[8]
  Potency: 18.8 µM (active)
[9]
  Potency: 44.7 µM (active)
[6]
  max response: -0.257%
[10]
  Potency: 12.6 µM (active)

## C[C@]12CCC(=O)C[C@@H]1CC[C@@H]1[C@@H]2CC[C@]2(C)[C@@H](O)CC[C@@H]12
[7]
  Potency: inactive
[8]
  Potency: inactive
[9]
  max response: -16.7% and -5.79%
[6]
  max response: 17.9%
[10]
  max response: -9.61% and -12.6%
